Several values for one entry are separate records, joined by “and”; a condition that tells them apart may be missing. Equal values may be shown once. About 2,000 (36%) of roughly 5,500 compounds were called active. Another 18% or so got no clear call; they are omitted. Rule as the data show it: active = normalized growth mostly below about 0.91 (no sharp cut-off); inconclusive = no clear call, values can overlap the other calls; inactive = mostly above about 0.92. The list shows a part of the results.
Experiment: chemical genetic growth profiling, strain panel (AID 1159580);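 also: tested at 20 µM; growth read once vehicle control cultures reached saturation at 30 °C; 1 = growth at the plate median or of vehicle wells; lower values mean less growth of the strain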
Conditions: S. cerevisiae deletion strains, growth OD

Measured: normalized growth

CNC(=O)CSP(=S)(OC)OC
inactive: locus YAL013W, strain DEP1, hits give low values 1.02 | locus YAL021C, strain ccr4, hits give low values 1.01 | locus YAL026C, strain drs2, hits give low values 1.01 | locus YAL030W, strain snc1, hits give low values 1.01 | locus YBL061C, strain skt5, hits give low values 1.03 | locus YBR009C, strain hhf1, hits give low values 0.999 | locus YBR021W, strain FUR4, hits give low values 0.994 | locus YBR023C, strain chs3, hits give low values 1.03 | locus YBR171W, strain sec66, hits give low values 1.03 | locus YBR229C, strain ROT2, hits give low values 1.01 | locus YBR231C, strain swc5, hits give low values 1.01 | locus YBR279W, strain paf1, hits give low values 1.01 | locus YCL011C, strain gbp2, hits give low values 1.02 | locus YCL016C, strain dcc1, hits give low values 1.02 | locus YCL029C, strain bik1, hits give low values 1.01 | locus YCL061C, strain MRC1, hits give low values 1.01 | locus YCL069W, strain vba3, hits give low values 1.02 | locus YCR088W, strain abp1, hits give low values 1.01 | locus YDL005C, strain med2, hits give low values 1.03 | locus YDL035C, strain GPR1, hits give low values 1.02 | locus YDL040C, strain nat1, hits give low values 1.02 | locus YDL074C, strain BRE1, hits give low values 0.971 | locus YDL101C, strain DUN1, hits give low values 1 | locus YDL134C, strain PPH21, hits give low values 1 | locus YDL185W, strain tfp1, hits give low values 1.03 | locus YDL192W, strain arf1, hits give low values 1.02 | locus YDR001C, strain nth1, hits give low values 1.01 | locus YDR069C, strain doa4, hits give low values 1.02 | locus YDR101C, strain arx1, hits give low values 1.02 | locus YDR137W, strain rgp1, hits give low values 1.03 | locus YDR150W, strain NUM1, hits give low values 1.01 | locus YDR159W, strain sac3, hits give low values 1.02 | locus YDR162C, strain NBP2, hits give low values 1.01 | locus YDR195W, strain ref2 0.99 | locus YDR297W, strain sur2, hits give low values 1.01 | locus YDR318W, strain mcm21, hits give low values 1.02 | locus YDR334W, strain swr1, hits give low values 1.02 | locus YDR335W, strain msn5, hits give low values 1.01 | locus YDR388W, hits give low values 1.02 | locus YDR392W, strain spt3, hits give low values 1.01 | locus YDR502C, strain sam2, hits give low values 1.02 | locus YEL003W, strain gim4, hits give low values 1.01 | locus YEL037C, strain rad23, hits give low values 1.02 | locus YEL061C, strain CIN8 (second series), hits give low values 1.01 | locus YEL061C, strain CIN8, hits give low values 1.01 | locus YER015W, strain faa2, hits give low values 1.02 | locus YER016W, strain bim1, hits give low values 1.02 | locus YER110C, hits give low values 1.02 | locus YER111C, strain swi4, hits give low values 1.01 | locus YER155C, strain BEM2 (second series), hits give low values 1.02 | locus YER155C, strain BEM2, hits give low values 1.01 | locus YER167W, strain BCK2, hits give low values 1.01 | locus YFR010W, strain ubp6, hits give low values 1.01 | locus YGL078C, strain dbp3, hits give low values 1.02 | locus YGL086W, strain mad1, hits give low values 1.01 | locus YGL167C, strain pmr1, hits give low values 1.02 | locus YGL173C, strain kem1, hits give low values 1.02 | locus YGL227W, strain vid30, hits give low values 1.01 | locus YGL240W, strain doc1, hits give low values 1 | locus YGL248W, strain PDE1, hits give low values 1 | locus YGL253W, strain hxk2, hits give low values 1.03 | locus YGR078C, strain PAC10, hits give low values 1.02 | locus YGR135W, strain pre9, hits give low values 1.01 | locus YGR229C, strain SMI1, hits give low values 1.03 | locus YGR252W, strain gcn5, hits give low values 0.995 | locus YHR013C, strain ard1, hits give low values 1.01 | locus YHR027C, strain rpn1, hits give low values 1.02 | locus YHR030C, strain SLT2, hits give low values 1.03 and 1.08 | locus YHR079C, strain IRE1 (second series), hits give low values 1.02 | locus YHR079C, strain IRE1, hits give low values 1.04 | locus YHR094C, strain hxt1, hits give low values 1.02 | locus YHR129C, strain ARP1, hits give low values 1.01 | locus YHR142W, strain chs7, hits give low values 1.03 | locus YHR200W, strain rpn10, hits give low values 1.02 | locus YIL066C, strain RNR3, hits give low values 1.04 | locus YIL073C, strain SPO22, hits give low values 1.09 | locus YIL125W, strain kgd1, hits give low values 1.01 | locus YIR030C, strain dcg1, hits give low values 1.03 | locus YJL092W, strain hpr5, hits give low values 1.01 | locus YJL095W, strain BCK1 (second series), hits give low values 1.03 | locus YJL095W, strain BCK1, hits give low values 1 and 1.08 | locus YJL115W, strain asf1, hits give low values 1.01 | locus YJL129C, strain trk1, hits give low values 1.03 | locus YJL134W, strain LCB3, hits give low values 1 | locus YJL154C, strain vps35, hits give low values 1.01 | locus YJL164C, strain tpk1, hits give low values 1.02 | locus YJL166W, strain qcr8, hits give low values 1 | locus YJL168C, strain set2, hits give low values 1.02 | locus YJL187C, strain SWE1 (second series), hits give low values 1.02 | locus YJR043C, strain POL32, hits give low values 0.998 | locus YJR066W, strain TOR1, hits give low values 0.992

Source: PubChem BioAssay AID1159580 (chemical genetic matrix, 2015)
